The campaign covered roughly 16,000 compounds. About 2,600 (16%) were called active. Not shown: some 20% with an inconclusive outcome. Only a sample is shown. Values without a mark were called inactive. Calls follow the shape of the dose curve; as a rule, active = well fitted curve in the direction sought with a large enough effect; inconclusive = small, poorly fitted or top-dose-only effect, or effect the other way; inactive = no such curve, though single readings can be large or run the other way.

For orientation: AC50 means the concentration giving half of the maximal activity seen.
% is scaled to controls: 0 for no effect and ±100 for the full control effect.

The experiment deals with Cytochrome P450 2D6 (Homo sapiens) (UniProt P10635). As to the kind of experiment: Cytochrome panel assay with activity outcomes. As to conditions: recombinant CYP, pro-luciferin dealkylation, luminescence, p450-cyp2d6; series mostly up to 57.1 µM.
Cytochrome P450 2D6 (Homo sapiens), sequence (P10635 whole entry, looked up): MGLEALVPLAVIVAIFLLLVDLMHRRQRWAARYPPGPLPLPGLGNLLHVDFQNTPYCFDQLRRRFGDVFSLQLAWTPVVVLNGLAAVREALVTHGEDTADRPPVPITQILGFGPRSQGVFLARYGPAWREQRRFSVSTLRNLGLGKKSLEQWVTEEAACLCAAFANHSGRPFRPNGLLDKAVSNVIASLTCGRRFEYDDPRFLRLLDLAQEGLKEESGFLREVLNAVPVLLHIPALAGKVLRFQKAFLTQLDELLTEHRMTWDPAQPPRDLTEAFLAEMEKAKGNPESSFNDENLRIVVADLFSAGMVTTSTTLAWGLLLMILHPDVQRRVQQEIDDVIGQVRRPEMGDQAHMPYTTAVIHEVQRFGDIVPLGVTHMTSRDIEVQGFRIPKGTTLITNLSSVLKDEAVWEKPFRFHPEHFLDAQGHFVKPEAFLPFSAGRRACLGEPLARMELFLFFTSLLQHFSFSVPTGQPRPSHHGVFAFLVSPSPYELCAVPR
`COC(=O)C(C)(C(=O)OC)c1ccc([N+](=O)[O-])cn1`: the AC50 result is “inactive”.

As for `C[C@@H]1C[C@H]2[C@H]3C[C@@H](F)C4=CC(=O)C=C[C@]4(C)[C@@]3(Cl)[C@@H](O)C[C@@]2(C)[C@@H]1C(=O)COC(=O)C(C)(C)C`, the AC50 entry was “inactive”.

`NC/C=C\C(=O)O`: the AC50 entry was “inactive”.

With `O=c1oc2cc(N=Cc3ccc4c(c3)OCO4)ccc2c2ccccc12`, the activity, negative = inhibition is 4.96% [at 11.4 µM].

As to `CCOC(=O)C1(S(=O)(=O)c2ccccc2)CCN(Cc2ccccc2)CC1`, the AC50 was 2 µM (active).

Take `Cc1ccc(-n2ncc(N(C)C)c(Cl)c2=O)cc1`: the AC50 entry was “inactive”.

Turning to `CC1CN(C(=S)NC(=O)c2ccc([N+](=O)[O-])cc2)CC(C)O1` (stereo not given), the AC50 result was “inactive”.

In the case of `COc1cc2c(cc1OC)C(C(=O)Nc1cccc(C)n1)C(c1cccnc1)N(C)C2=O` (stereo not given), the AC50 result is “inactive”.

In the case of `COc1ccc(OC)c(NC(=O)c2cc3n(n2)C(C(F)(F)F)CC(c2ccc4c(c2)OCO4)N3)c1` (stereo not given), the AC50 result was “inactive”.

With `CC(C)(C)NC(=O)Cn1cnc([N+](=O)[O-])n1`, the AC50 result is “inactive”.

`COc1cc2nc(N3CCN(C(=O)c4ccco4)CC3)nc(N)c2cc1OC`: the AC50 entry was “inactive”.

Take `COc1cccc(-c2nc(NCc3cccs3)c3ccccc3n2)c1`: the AC50 was 12.6 µM (active).

For the compound `Cc1cc(C(F)(F)F)n2nc(-c3cnn(C)c3C(F)(F)F)c(Cl)c2n1`, the AC50 result was “inactive”.

As for `O=C(NC(=S)NNC(=O)c1cccs1)c1ccco1`, the AC50 entry is “inactive”.

As to `CC(=O)OCC1=C(C(=O)O)N2C(=O)[C@@H](NC(=O)Cc3cccs3)[C@@H]2SC1`, the AC50 entry is “inactive”.

As to `CC(C)(C)c1ccc(C2CC2C(=O)N/N=C\c2cc3ccccc3nc2Cl)cc1` (stereo not given), the AC50 result was “inactive”.

For the compound `CC(=O)c1cccc(NC(=O)c2csc(-n3nc(C)cc3C(F)(F)F)n2)c1`, the AC50 entry is “inactive”.

As for `COc1cc(CC(=O)O)ccc1O`, the AC50 result was “inactive”.

For `CSc1nsc(/C=C/Nc2ccc(Cl)cc2)c1C#N`, the AC50 result was “inactive”.

On to `COc1cccc(C(=O)N(C)c2nnc(-c3ccncc3)s2)c1`, for which the AC50 was 2 µM (active).

In the case of `CCOC(=O)c1cnc(-c2ccccc2)nc1Oc1ccccc1`, the AC50 entry was “inactive”.

In the case of `Cc1cnc(CNc2nc(-c3cccnc3)nc3ccccc23)cn1`, the AC50 entry was “inactive”.

On to `O=C(CCNC(=O)c1ccc(Br)o1)NCc1ccccn1`, for which the AC50 result was “inactive”.

`CC(C)(C)NC[C@@H](O)COc1ccccc1C1CCCC1`: the AC50 is 2.51 µM (active).

Regarding `CC(C)(C)C(=O)N(CCN(C(=O)C(C)(C)C)c1ccccc1)c1ccccc1`, the AC50 entry was “inactive”.

`CCCC[C@H]1C[C@@H]1[C@@H]1N(P(=O)(c2ccccc2)c2ccccc2)[C@](CO)(c2ccccc2)CC12CC2`: the AC50 was 2.51 µM (active).

Regarding `CS(=O)(=O)N1CCC2(CCCN(C(=O)Nc3cccc(C#N)c3)C2)CC1`, the AC50 entry is “inactive”.

Consider `Cc1ccc(N(Cc2ccccc2)Cc2ccccc2)cc1`, for which the activity, negative = inhibition was 0.619% [at 11.4 µM].

As to `Cc1ccccc1C(=O)N1CCc2ccccc2C1`, the AC50 result is “inactive”.

Consider `COc1ccc(-n2c(=O)cnc3cnc(OC)nc32)cc1`, for which the AC50 result was “inactive”.

Take `O=C(C1CCN(S(=O)(=O)c2cccc3nsnc23)CC1)N1CCCc2ccccc21`: the AC50 entry is “inactive”.

With `Cn1cc([N+](=O)[O-])c(C(=O)Nc2cc(Oc3cccnc3)cc([N+](=O)[O-])c2)n1`, the AC50 was 12.6 µM (active).

In the case of `COc1ccc(-c2nc(N)c3ncn([C@H]4O[C@@H](CO)[C@@H](O)[C@@H]4O)c3n2)cc1`, the activity, negative = inhibition was 1.32% [at 11.4 µM].

For `Cn1c(CNC(=O)Nc2ccccc2)nnc1SCc1ccccc1`, the AC50 entry is “inactive”.

On to `CC(C)C(=O)NCCn1ccc2ccccc21`, for which the AC50 result was “inactive”.

Consider `S=C(NCc1ccco1)N1CCN(Cc2ccco2)CC1`, for which the AC50 is 7.94 µM (active).

`COc1ccc(Nc2ncnc3sc(-c4ccccc4)cc23)cc1`: the AC50 was 28.2 µM (active).

As for `COc1ccc(CNc2nc3nc4c(c(=O)n3[nH]2)CCC4)cc1`, the AC50 result is “inactive”.

For `COc1ccc(Oc2nc(C)cc(C)c2S(=O)(=O)c2ccc(C)cc2)cc1`, the AC50 entry was “inactive”.

Regarding `C[C@@](N)(Cc1ccc(O)cc1)C(=O)O`, the AC50 entry is “inactive”.

On to `COC(=O)c1[nH]c2ccc(Br)cc2c1NC(=O)CN1CCCc2ccccc21`, for which the AC50 result is “inactive”.

Take `CNc1oc(C)nc1S(=O)(=O)c1ccc(C)cc1`: the AC50 entry is “inactive”.

Consider `N[C@H](C(=O)O)c1nn[nH]n1`, for which the AC50 result was “inactive”.

Take `COc1cccc(OCC(=O)NN=C2c3ccccc3-c3ccccc32)c1`: the AC50 result was “inactive”.

Take `O=C(O)c1ccccc1N/N=C\c1ccnc2ccccc12`: the AC50 entry was “inactive”.

As to `CCOC(=O)CSc1cc(=O)n(C)c2cc(Cl)ccc12`, the AC50 entry is “inactive”.

`CCOC(=O)c1c2ccc(OCC(=O)N/N=C/c3ccc(Cl)cc3)cc2n2ccccc12`: the AC50 result is “inactive”.

Regarding `Cc1cccc(N(CC(=O)NCCSCc2ccco2)S(=O)(=O)c2ccccc2)c1`, the AC50 is 10 µM (active).

Take `Cc1ccc(-c2ccc(=O)n(CC(=O)NCCN3CCCCC3C)n2)cc1` (stereo not given): the AC50 was 2 µM (active).

Consider `O=c1c2ccc([N+](=O)[O-])c3cccc(c32)c2nc3ccccc3n12`, for which the AC50 result was “inactive”.

For `CCOC(=O)c1ccc(NC(=O)CC2NCCNC2=O)cc1` (stereo not given), the AC50 entry was “inactive”.

In the case of `N[C@@H](C(=O)O)c1ccc(O)c(C(=O)O)c1`, the AC50 result is “inactive”.

As to `Cn1c(=O)n(CCC(=O)O)c2ccccc21`, the AC50 entry was “inactive”.

Consider `CCOC(=O)CSc1n[nH]c(NC(=O)c2cccc(C(F)(F)F)c2)n1`, for which the AC50 entry is “inactive”.

Turning to `CS(=O)(=O)N1CCC[C@@]2(CCN(C(=O)Nc3cccc(C#N)c3)C2)C1`, the AC50 entry was “inactive”.

In the case of `O=C(Nc1ccc(C(=O)Nc2ccc(C(=O)Nc3ccc(S(=O)(=O)O)c4cc(S(=O)(=O)O)cc(S(=O)(=O)O)c34)cc2)cc1)Nc1ccc(C(=O)Nc2ccc(C(=O)Nc3ccc(S(=O)(=O)O)c4cc(S(=O)(=O)O)cc(S(=O)(=O)O)c34)cc2)cc1`, the AC50 entry was “inactive”.

Take `CCN(CC)c1ccc(/C=C/c2nc3ccccc3s2)cc1`: the AC50 was 28.2 µM (active).

Take `Cc1cc(NC(=O)c2ccccc2Cl)c(C(C)C)cc1O`: the AC50 entry was “inactive”.

Consider `COc1cnc(-c2ccccc2)nc1Oc1cccc(C)c1`, for which the AC50 result is “inactive”.

Consider `Cc1ccc(C(=O)Nc2cc(Cl)ccc2OC(=O)c2ccc(C)cc2)cc1`, for which the AC50 entry is “inactive”.

(Values after PubChem BioAssay AID1851 (National Center for Advancing Translational Sciences (NCATS), 2009).)
